The whole screen tested about 360,000 compounds, of which about 1,800 (0.5%) were called active. The sample holds actives, similar compounds and a random draw of the others, so the mix is not that of the screen. Unmarked numbers belong to inactive results.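 How the source made its calls: active means interference check ratio from 0.5 to 1.5 plus GFP to RFP signal ratio inhibition reaching or exceeding a fixed threshold (cut at about 30% in these data, passing the limit was not always enough); inactive means the rest.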
assay: suppressors of acrylamide-induced Pgst-4::GFP reporter in worms, primary screen, SKN-1 inhibitor project, whole organism, uHTS, GFP/RFP fluorescence ratio, strain VP596 (AID 624304); details: C. elegans VP596 Pgst-4::GFP/RFP ratio, 24 h, at 21.8 µM, hits give high values

Question: Which inhibition does the source give for `Cn1c(=O)c2c(ncn2CC(COCc2ccccc2Cl)OCc2ccccc2Cl)n(C)c1=O` (stereo not given) here?
Answer: -6.9%

Question: With `CCc1ccc(-c2nc(SCC(=O)NC3CCCC3)n[nH]2)cc1` as the compound, how does the inhibition read?
Answer: 3.3%

Question: For `CS(=O)(=O)N(CC(O)Cn1c2ccccc2c2ccccc21)c1cccc2ccccc12` (stereo not given), which inhibition is on record?
Answer: 5.96%

Question: Which inhibition does the source give for `CCOc1cc(CO)ccc1OCC(=O)N1CCCCC1` here?
Answer: 7.04%

Question: With `CN1CCN(C(CNS(=O)(=O)c2cccs2)c2cccnc2)CC1` (stereo not given) as the compound, how does the inhibition read?
Answer: -8.82%

Question: For `COc1cccc(NC(=O)CSc2nnc(C3CCCCC3)n2N)c1`, which inhibition is on record?
Answer: -8.2%

Question: Which inhibition does the source give for `O=C(NC(=S)Nc1cccc2c(O)cccc12)c1cccc(Br)c1` here?
Answer: 41.4% (active)

Question: Which inhibition does the source give for `COC(=O)c1[nH]c2ccc(Br)cc2c1NC(=O)Oc1ccccc1` here?
Answer: 6.84%

Question: With `COc1ccc(C(C#N)(CC(=O)O)c2cnccn2)cc1OC` (stereo not given) as the compound, how does the inhibition read?
Answer: 7.82%

Question: For `COc1ccc(N2CCN(C(=O)C3CCN(S(=O)(=O)c4ccc(C)cc4)CC3)CC2)cc1`, which inhibition is on record?
Answer: 5.77%

Question: For `CCCCOc1ccc(-c2nnc(-c3ccco3)o2)cc1`, which inhibition is on record?
Answer: 64.9% (active)

Question: With `COc1cc2ccccc2cc1C(=O)Nc1ccncc1` as the compound, how does the inhibition read?
Answer: 36.2% (active)

Question: For `COc1ccc(CC(NC(C)=O)C(=O)N2CCN(C(=O)Nc3cccc(Cl)c3)CC2)cc1OC` (stereo not given), which inhibition is on record?
Answer: 40.7% (active)

Question: Which inhibition does the source give for `COc1cc(OC)cc(C(=O)OCC(=O)Nc2sccc2C(N)=O)c1` here?
Answer: 0.966%

Question: With `COC(=O)CCCC1=CC2=C(c3ccccc3)C(=O)C(C)(OC(=O)C3CCCC3)C(=O)C2=CN1c1ccc(OC)cc1` (stereo not given) as the compound, how does the inhibition read?
Answer: -4%

Question: With `CC(Oc1ccc(Cl)cc1)c1ccnn1S(C)(=O)=O` (stereo not given) as the compound, how does the inhibition read?
Answer: 33.3% (active)

Question: With `CC1CCCC(C)N1C(=O)CSc1nnnn1C1CCCC1` (stereo not given) as the compound, how does the inhibition read?
Answer: -2.05%

Question: Which inhibition does the source give for `O=S(=O)(c1ccc(F)cc1)N1CC=C(c2ccccc2)CC1` here?
Answer: 0.877%

Question: Which inhibition does the source give for `NC(=O)C1CCN(C(=O)c2ccc(C(F)(F)F)cc2)CC1` here?
Answer: 1.88%

Question: Which inhibition does the source give for `CN1c2ccc(C=O)c3c(C=O)ccc(c23)N(C)C1(C)C` here?
Answer: 39.8% (active)

Question: Which inhibition does the source give for `Cc1ccc(-c2noc(-c3ccccc3C(=O)NCC3CCCO3)n2)cc1` (stereo not given) here?
Answer: -3.76%

Question: For `N#C/C(=C/c1ccc(Cl)cc1)NC(=O)c1ccccc1`, which inhibition is on record?
Answer: -13.8%

Question: For `C=CCSc1nnc2c(n1)-c1cccc3cccc-2c13`, which inhibition is on record?
Answer: 53.1% (active)

Question: With `CCCCCCCCCCCCN1C(=O)CSC1c1cccnc1` (stereo not given) as the compound, how does the inhibition read?
Answer: -6.65%

Question: For `CCCC(NCC(=O)Nc1ccccc1C(=O)NC1CC1)c1ccccc1` (stereo not given), which inhibition is on record?
Answer: 11.1%

Question: Which inhibition does the source give for `Fc1ccc(COc2ccc(-c3nnco3)cc2)cc1` here?
Answer: 77.7% (active)

Question: Which inhibition does the source give for `CC(C)(C)C(=O)CSc1nc2ccccc2o1` here?
Answer: -6.68%

Question: With `COCCNc1nc(N)c([N+](=O)[O-])c(N2CCCCCC2)n1` as the compound, how does the inhibition read?
Answer: 23.7%

Question: Which inhibition does the source give for `CCOC(=O)/C=C/CN(C(=O)OC(C)(C)C)S(=O)(=O)N1CC=CC1` here?
Answer: 35.2% (active)

Question: For `C=CCNC(=S)N1CCN(CCN=Cc2c(C)[nH]n(-c3ccc([N+](=O)[O-])cc3)c2=O)CC1`, which inhibition is on record?
Answer: -5.99%

Question: For `COCCNC(=O)c1ccc(-n2c(SCc3cccnc3)nc3ccccc3c2=O)cc1`, which inhibition is on record?
Answer: 7.94%

Question: Which inhibition does the source give for `COc1cccc(CNc2nc(NCc3cccs3)nc3ccsc23)c1` here?
Answer: 6.96%

Question: For `Cc1ccc(NC(=O)NC(=O)CSc2nnc(-c3ccc(OC(F)F)cc3)n2N)c(C)c1`, which inhibition is on record?
Answer: 1.8%

Question: For `COc1cccc(NC(=O)CC(c2ccc(OC(C)C)cc2)c2ccccc2OC)c1` (stereo not given), which inhibition is on record?
Answer: -0.0853%

Question: Which inhibition does the source give for `Clc1ccc(C[n+]2cc(-c3ccc(Cl)cc3)n3c2CCC3)cc1` here?
Answer: 0.364%

Question: For `CC(O)c1nc2c(c(=O)n(C)c(=O)n2C)n1C` (stereo not given), which inhibition is on record?
Answer: 1.19%

Question: With `O=C(CCCNS(=O)(=O)c1cccc2nsnc12)NCCN1CCN(c2ccccc2F)CC1` as the compound, how does the inhibition read?
Answer: -3.19%

Question: With `CC(NC(=O)c1ccco1)C(=O)Nc1nc(-c2ccccn2)cs1` (stereo not given) as the compound, how does the inhibition read?
Answer: -5.6%

Question: With `Cc1cc(OCc2cc(C(=O)NCc3cc(C(C)C)no3)no2)cc(C)c1Cl` as the compound, how does the inhibition read?
Answer: 1.98%

Question: With `COCCn1cnc2c1c(=O)n(Cc1ccc(Br)cc1)c(=O)n2Cc1ccccc1` as the compound, how does the inhibition read?
Answer: 21.1%

Question: For `O=C(NCc1ccccc1)C1CCN(C(=O)Cc2ccccc2)CC1`, which inhibition is on record?
Answer: 9.03%

Question: Which inhibition does the source give for `O=C(CSc1cccc[n+]1[O-])c1ccc(-c2ccccc2)cc1` here?
Answer: -20.6%

Question: With `CN1CCN(C(=O)c2ccc(NC(=O)c3ccc(Br)o3)cc2)CC1` as the compound, how does the inhibition read?
Answer: -9.6%

Question: With `COc1ccc(-c2nc(CS(=O)CC(=O)NCc3cccnc3)c(C)o2)cc1OC` (stereo not given) as the compound, how does the inhibition read?
Answer: 0.495%

Question: For `NC(=O)C1CCN(C2OC(=O)c3ccccc32)CC1` (stereo not given), which inhibition is on record?
Answer: -35.9%

Question: For `NC(=O)C1(Nc2ccc(-c3ccccc3)cc2)CCCC1`, which inhibition is on record?
Answer: 13.2%

Question: Which inhibition does the source give for `CSc1ccc(CNC(=O)c2ccc(NC(=O)C3=CSCCO3)cc2)cc1` here?
Answer: 22.9%

Question: With `CC1(C)Cc2ccccc2-c2nnc(-c3cccc(O)c3)n21` as the compound, how does the inhibition read?
Answer: 27.7%

Question: For `O=C(NCCCn1ccnc1)c1cc(-c2ccccc2)on1`, which inhibition is on record?
Answer: 8.95%

Question: With `CC/C(=N/Nc1ccccc1)c1cnnc(SC)n1` as the compound, how does the inhibition read?
Answer: 10.2%

Question: For `C=CCC1(C(=O)N(C)Cc2ccccc2)CCN(C(=O)OC(C)(C)C)CC1`, which inhibition is on record?
Answer: 4.4%

Question: Which inhibition does the source give for `O=C(NCCc1cccc(F)c1)C1CCCN(c2nc3ccccc3s2)C1` (stereo not given) here?
Answer: 10.3%

Question: With `COc1ccccc1N(CCOc1ccccc1)S(=O)(=O)c1ccccc1` as the compound, how does the inhibition read?
Answer: 3.24%

Question: With `COc1ncnc2c1N=C1CC(C)(C)CC(N)=C1S2` as the compound, how does the inhibition read?
Answer: 46.6% (active)

Question: For `CN(Cc1ccccc1)C(=O)COC(=O)c1ccccc1Nc1ccccc1`, which inhibition is on record?
Answer: -4.32%

Question: With `Cn1nnnc1SCC(=O)Nc1cccc(S(=O)(=O)N2CCCCC2)c1` as the compound, how does the inhibition read?
Answer: 6.32%

Question: Which inhibition does the source give for `CCOC(=O)c1cccc(NC(=O)CN2C(=O)C3CC=CCC3C2=O)c1` (stereo not given) here?
Answer: 6.29%

Question: Which inhibition does the source give for `CC1=NN(C(=O)CCc2ccccc2O)C(O)(C(F)(F)F)C1` (stereo not given) here?
Answer: 0.219%

Question: With `CCOc1ccccc1NC(=O)c1cc(S(=O)(=O)N2CCC3(CC2)OCCO3)ccc1F` as the compound, how does the inhibition read?
Answer: 3.17%

Question: Which inhibition does the source give for `O=C(C1CCCO1)N1CCN(C(=S)NC2CC2)CC1` (stereo not given) here?
Answer: -7.31%
